Data as given in PubChem BioAssay AID485350 (ICCB-Longwood Screening Facility, Harvard Medical School, 2010).
In all, about 84,000 compounds went through this assay and about 95 (0.1%) were called active. Rule as the data show it: active = inhibition above about 25% (passing the limit was not always enough); inactive = the rest. What follows is part of a selection rich in actives, with near analogues and random picks from the rest.

Each compound was assayed on BasE (2,3-dihydroxybenzoate-AMP ligase), Acinetobacter baumannii ATCC 17978 (assay: BasE siderophore enzyme inhibitors, primary screen, biochemical, Acinetobacter baumannii ATCC 17978, fluorescence polarization (AID 485350;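 also: 0% = negative plate control signal and 100% = positive plate control signal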)). Settings: purified BasE, fluorescence polarization binding displacement; active compounds read high; concentration not given here.

inhibition, inactive:
O=C(C1=Cc2sc3c(c2CS1)CCCC3)N1CCCC1 0.06%, Cc1ccc(Cl)cc1NC(=O)CSc1nc2c(oc3ccccc32)c(=O)n1C1CCCC1 0.55%, N#CSc1ccc(N2CCCCC2)cc1 1.12%, CCCCn1c(SCc2nnc(-c3cccs3)o2)nc2cc(S(N)(=O)=O)ccc21 -3.81%, C/C(N)=C(/C#N)C(=O)CSc1n[nH]c(C(C)C)n1 1.38%, Cc1ccc(C2=NN(C(=O)CSc3nc(N)cc(N)n3)C(c3ccco3)C2)cc1 (stereo unspecified) 2.13%, COc1ccc(Cl)cc1NC(=O)CN1C(=O)CSC(C)C1=O (stereo unspecified) 0.33%, COc1ccc(CNC(=O)c2cc3c(C)nccc3[nH]c2=O)cc1 0.94%, CCOC(=O)CC1=CSC(NC)N1c1c(C)cc(C)cc1C (stereo unspecified) 0.61%, O=C(CSc1nnc(Cc2csc(Nc3cccc(Cl)c3)n2)o1)c1ccc2c(c1)OCCO2 -0.63%, COC(=O)c1cccc(NS(=O)(=O)c2cccs2)c1 0.35%, C=CCC(CC=C)(C(N)=O)c1ccccc1 2.87%, Cc1cc(C(=O)N/N=C/c2ccc(O)cc2)c2ccccc2n1 -0.11%, CC(Oc1coc(CN2CCN(Cc3ccccc3)CC2)cc1=O)c1ccccc1 (stereo unspecified) -0.18%, Cc1cc(C)n2nc(SCc3nc4ccc(Cl)cc4n3CCO)nc2n1 -0.85%, c1snnc1C12CC3CC(CC(C3)C1)C2 -2.21%, COc1cc2c(cc1OC)C(C)N(Cc1sc3ccccc3c1C)CC2 (stereo unspecified) -2.07%, N#Cc1cccc(OC(=O)c2ccccc2)c1 1.16%, CC(C)C(NC(=O)C1CCCCC1)C(=O)O (stereo unspecified) 3.11%, O=C(c1ccc(S(=O)(=O)N2CCOCC2)cc1)N1CCn2c1nc1ccccc12 -1.29%, O=C1CN(C(=O)CSC2=Nc3ccccc3CS2)c2ccccc2N1 -1.75%, Cc1cc(Oc2ccc3c(c2)OCO3)nc2ccccc12 6.24%, CC(c1ccccc1)N(C)CN1C(=O)c2ccccc2C1=O (stereo unspecified) -0.8%, CCOC(=O)c1c(C)[nH]c(C(=O)CN2C(=O)NC(CC)(c3ccc(F)cc3)C2=O)c1C (stereo unspecified) -1.75%, Clc1ccc(/C=N/NCc2cn3ccsc3n2)cc1 0.12%, Cc1[nH]c2ccccc2c1C1=CCN(S(=O)(=O)c2cccc3nsnc23)CC1 -2.27%, Cc1cccc(C(CC(=O)NCc2cccs2)n2cccc2)c1 (stereo unspecified) 1.33%, O=C(CC1SC(=Nc2ccccc2)NC1=O)NC1CC1 (stereo unspecified) 0.62%, O=C(c1ccc2c(c1)C(=O)N(Cc1ccncc1)C2=O)N1CCN(S(=O)(=O)c2ccc(OC(F)(F)F)cc2)CC1 0.9%, CCOc1ccnc2sc(C(=O)c3cccnc3)c(N)c12 1.88%, CCOC(=O)c1nn(-c2ccccc2)c(=O)cc1OCC 0.32%, CC1(C)CC(=O)C=C(N2CCN(c3ccccc3F)CC2)C1 0.11%, C=CCn1cc(/C=C(\C#N)C(=O)NC2CCCCC2)c2ccccc21 2.71%, O=C(c1cc(-c2cccs2)on1)N1CCCC1 -0.81%, O=C(NCc1ccc(-c2nc3ccccc3o2)cc1)c1ccccc1Br -0.19%, O=C(O)Cc1cc(=O)n(C2CCS(=O)(=O)C2)[nH]1 (stereo unspecified) -0.2%, CCn1c(N2CCN(S(C)(=O)=O)CC2)nc2ccccc21 -0.64%, COCCc1cc(C(F)(F)F)c2c(=O)n(C)c(=O)n(C)c2n1 -0.29%, COc1cc(OC)c(C2Nc3c(C)cc(C)cc3-c3cc(C)nn32)cc1OC (stereo unspecified) 0.21%, Cn1c(N)c(C(=O)NCc2ccccc2)c2nc3ccccc3nc21 -1.54%, CCN(CC(=O)NCc1cccs1)C(=O)c1ccc2c(c1)SC1=NS(=O)(=O)CCN12 0.92%, O=C1N(CNc2ccccc2)CCN1CNc1ccccc1 1.83%, CCOC(=O)/C=C1\SCC(=O)N1Cc1cc(Cl)cc2c1OCOC2 -0.76%, CC(=O)Nc1cccc(C(=O)OCC(=O)N2CCN(c3ccccc3)CC2)c1 0.21%, O=C(NCC(c1ccco1)N1CCCCC1)c1ccc(S(=O)(=O)N2CCCC2)cc1 (stereo unspecified) 1.67%, Cc1ccc(CN2CCC(CNC(=O)Cn3c(=O)oc4ccccc43)CC2)cc1 3.44%, Oc1ccc(N=Cc2cn(-c3ccccc3)nc2-c2ccco2)cc1 -0.83%, CN(C)S(=O)(=O)c1ccc(C(=O)Nc2ccccc2C(=O)NCc2ccc3c(c2)OCO3)cc1 -2.15%, N#Cc1ccc(Cn2cc(Br)ccc2=O)cc1 0.99%, CS(=O)c1nc(-c2cccs2)cc(-c2ccccc2)c1C#N (stereo unspecified) -2.06%, O=C(Oc1ccc2c3c(c(=O)oc2c1)CCC3)C1CCCCC1 2.18%, COc1ccc(O)c(C(=O)c2cnn(C(=O)c3ccc4c(=O)n5c(nc4c3)CCC5)c2)c1 -0.87%, CO/N=C(/C(=O)N[C@@H]1C(=O)N2C(C(=O)[O-])=C(C[N+]3(C)CCCC3)CS[C@H]12)c1csc(N)n1 -0.27%, O=C(O)Cc1ccc(C(F)(F)F)cc1 -1.44%, O=S(=O)(NCCC1=CCCCC1)c1ccc(Cl)cc1 -0.06%, O=C1CSC(=Nc2ccccc2)N1S(=O)(=O)c1ccccc1 0.27%, CCc1ccc(CCC(=O)O)cc1 1.07%, CCn1c2ccccc2c2nnc(SCC(=O)NCCc3ccc(OC)c(OC)c3)nc21 -1.45%, CCOC(=O)c1cc(-c2ccc(S(=O)(=O)N(C)Cc3cnn(-c4ccccc4)c3)s2)on1 -0.03%, O=C(OCC(=O)N1CCCc2ccccc21)c1cc2ccccc2oc1=O -0.7%, NC(=O)C[n+]1cccc(C(N)=O)c1 -2.44%
